Test results as given in PubChem BioAssay (EPA / NIEHS).
Calls of active or inactive are those of the source. Rule for the calls: active = hit-call score of the fitted dose curve at least 0.9, where 1 is the maximum; inactive = score below 0.9.

Test: APR_HepG2_MitoticArrest_72hr: Apredica 72-hour HepG2 Assay for Mitotic Arrest (AID 2282918)
Conditions: high-content imaging, actives raise or lower the signal
Procedure: APR_HepG2_72hr is a cell-based, multiplexed-readout assay that uses HepG2, a human liver cell line, with measurements taken at 72 hours after chemical dosing in a 384-well plate.APR_HepG2_MitoticArrest_72hr is one of 10 assay component(s) measured or calculated from the APR_HepG2_72hr assay. It is designed to make measurements of cell phenotype, a form of morphology reporter, as detected with fluorescence intensity signals by HCS Fluorescent Imaging technology.Data from the assay component APR_HepG2_MitoticArrest_72hr was analyzed into 1 assay endpoint. This assay endpoint, APR_HepG2_MitoticArrest_72hr, was analyzed with bidirectional fitting relative to DMSO as the negative control and baseline of activity. Using a type of morphology reporter, measures of protein for gain or loss-of-signal activity can be used to understand the signaling at the pathway-level as they relate to the gene . Furthermore, this assay endpoint can be referred to as a primary readout, because this assay has produced multiple assay endpoints where this one serves a signaling function. To generalize the intended target to other relatable targets, this assay endpoint is annotated to the cell cycle intended target family, where the subfamily is arrest.
Cells were treated with dimethyl sulfoxide (DMSO) as a solvent control at a final concentration of 0.5% v/v or with compounds in DMSO with a resulting final DMSO concentration of 0.5% v/v. Compound treatment was done at concentrations of 0.39, 0.78, 1.56, 3.12, 6.24, 12.5, 25, 50, 100, and 200 uM in duplicate on each plate. Cells were treated with compounds for 1, 24, or 72 hr. Carbonyl […] m-chloro-phenylhydrazone (CCCP) and taxol were used as positive controls for mitochondrial function and cytoskeletal stability, respectively; DMSO served as the negative control for this experiment. Cells were fixed by the direct addition of 50 uL formaldehyde in Hank's Balanced Salt Solution (HBSS) to a final concentration of 3.7%. After incubation in the fixation medium for 30 min at room temperature (293-298 K), cells were rinsed twice with HBSS and treated with cell permeabilization buffer (16 uL of 0.5% Triton X-100) for 10 min at room temperature (293-298 K) before labeling. For mitochondrial membrane potential and mitochondrial measurements, pre-fixed cells were incubated with 50 uL of MitoTracker Red CMXRos (Invitrogen) at a concentration of 250 nM for 30 min before fixation. In the remaining cases, post-fixed cells were labeled by incubation with a multiplexed mixture of primary antibodies in HBSS for 60 min at room temperature (293-298 K) to detect immunoreactivity of c-Jun (1:500), phospho-histone H3 (1:100), phospho-histone H2A.x (1:200), p53 (1:400), alpha-tubulin (1:200) and Hoechst 33342 (2 ug/mL). Cells were labeled for multiplexed imaging on two separate plates: a) Hoechst 33342, MitoTracker Red, phospho-histone H3, and alpha-tubulin, and b) Hoechst 33342, phospho-histone H2A.x, and c-Jun. A final rinse with HBSS (50 uL) was performed before analysis. The primary and secondary antibodies for the proteins were phospho-histone H3 (rabbit anti-phospho-histone H3 and FITC-donkey anti-rabbit IgG), phospho-histone H2A.x (mouse anti-phospho-histone H2A.x and FITC-donkey anti-mouse IgG), c-Jun (rabbit anti-phospho-c-Jun and Cy3-donkey anti-rabbit IgG), p53 (sheep anti-p53 and Cy5-donkey anti-sheep IgG), alpha-tubulin (mouse anti-alpha-tubulin and Cy5-donkey anti-mouse IgG). These antibodies are available as the CellCiphr HepG2 assay kit (Millipore).Digital images of each well were captured using a Cellomics ArrayScan VTI (Thermo Scientific Cellomics) (0.8 NA objective, 0.63x optical coupler, and XF-93 filter set) at 20x magnification. The images were acquired using the autofocus feature of the ArrayScan instrument, which entails the following steps. First, the camera focuses on channel 1 (Hoechst 33342), where nuclei are identified. Second, a Z offset of 1 um is used for capturing mitochondria (MitoTracker Red). […]

SMILES | outcome | AC50
CN1CCC[C@H]1c1cccnc1 | inactive | –
CCCCCCCCOC(=O)CCCCCCCCC(=O)OCCCCCCCC | inactive | –
OC1CCC(C2CCCCC2)CC1 (stereo not given) | inactive | –
N#C[C@@H]1CC(F)(F)CN1C(=O)CNC1CC2CCC(C1)N2c1ncccn1 (stereo not given in full) | inactive | –
CCCCCCCCCCCCc1ccccc1S(=O)(=O)O | – | 107 µM (active)
CCN(CC)CCNc1ccc(CNC=O)c2sc3ccc(OC)cc3c(=O)c12 | – | 5 µM (active)
CC#C[C@]1(O)CC[C@H]2[C@@H]3CCC4=CC(=O)CCC4=C3[C@@H](c3ccc(N(C)C)cc3)C[C@@]21C | inactive | –
c1ccc2cc3c(ccc4ccccc43)cc2c1 | – | 27.6 µM (active)
COCC(C)OCC(C)O (stereo not given) | inactive | –
CCCCC(CC)COC(=O)CCCCC(=O)OCC(CC)CCCC (stereo not given) | inactive | –
O=C(OCCOCCOC(=O)c1ccccc1)c1ccccc1 | inactive | –
CCCCCCCC(=O)O | inactive | –
CCCCCCCCCCCCN1CCCC1=O | – | 62.4 µM (active)
CC(O)CO (stereo not given) | inactive | –
CC(C)(C)c1ccc(O)c(C(C)(C)C)c1 | inactive | –
COCC(C)O (stereo not given) | inactive | –
Oc1cc2ccccc2c2ccccc12 | – | 8.45 µM (active)
CCCCC(CC)COC(=O)CCCCC(=O)OCc1ccccc1 (stereo not given) | inactive | –
CC(=O)CC(C)(C)O | – | 0.45 µM (active)
CCC(C)(C)C1CCC(O)CC1 (stereo not given) | – | 102 µM (active)

SMILES | outcome | AC50
O=C(/C=C/c1ccc(O)cc1)CC(=O)/C=C/c1ccc(O)cc1 | inactive | –
CCCCC[C@H](O)CC(=O)CCc1ccc(O)c(OC)c1 | inactive | –
CC(C)CCCCCCOC(=O)CCCCC(=O)OCCCCCCC(C)C | inactive | –
C=C(C)C(=O)OCCC(F)(F)C(F)(F)C(F)(F)C(F)(F)C(F)(F)C(F)(F)F | inactive | –
O=C(O)c1ccccc1C(c1ccc(O)cc1)c1ccc(O)cc1 | inactive | –
OCCC(F)(F)C(F)(F)C(F)(F)C(F)(F)C(F)(F)C(F)(F)C(F)(F)C(F)(F)F | – | 21.8 µM (active)
CCOC(=O)CC(O)(CC(=O)OCC)C(=O)OCC | inactive | –
CCCCOCCO | inactive | –
ClC1=C(Cl)C(Cl)(Cl)C(Cl)=C1Cl | inactive | –
CCCCCCCCCCCCCCCS(=O)(=O)Oc1ccccc1 | inactive | –
CCCCCCC(=O)O | inactive | –
CCCOC(=O)c1ccc(O)cc1 | inactive | –
C#C[C@]1(O)CC[C@H]2[C@@H]3CCC4=CC(=O)CC[C@@H]4[C@H]3CC[C@@]21C | inactive | –
Cc1oc(-c2ccccc2)nc1CCOc1ccc(C[C@H](Nc2ccccc2C(=O)c2ccccc2)C(=O)O)cc1 | – | 67.8 µM (active)
O=C(O)Cc1cc(I)c(Oc2cc(I)c(O)c(I)c2)c(I)c1 | inactive | –
c1ccc2c(c1)ccc1ccccc12 | inactive | –
CCCCCCCCC(=O)O | inactive | –
O=[N+]([O-])c1ccc(O)cc1 | inactive | –
COc1cc(CCC(=O)CC(=O)CCc2ccc(O)c(OC)c2)ccc1O | – | 166 µM (active)
CN1CCN(c2ccccc2/C=C2\SCCN(c3ccc(Cl)c(Cl)c3)C2=O)CC1 | – | 4.25 µM (active)
